Laboratory results published in PubChem BioAssay AID651789 (National Center for Advancing Translational Sciences (NCATS), 2012).
Records with an inconclusive call do not appear. A number with no mark means an inactive call. Activity calls are given as the source filed them. The call rests on the fitted dose curve; in most records, active means well fitted inhibition curve with a large enough effect; inconclusive means small, poorly fitted or top-dose-only effect; inactive means no such curve, though single readings can be large or run the other way.

test: Acumen qHTS Assay for Inhibitors of the mTORC1 Signaling Pathway in WT MEF Cells: Hit Validation; conditions: Acumen imaging; series mostly up to 37.3 µM; activity change, negative = inhibition: at the top concentration; further: nearly all actives have a fitted effect of over 60% in size;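 on activity change, negative = inhibition: phospho-rpS6 Ser235/236 immunofluorescence normalised to propidium iodide cell stain; percent of cells above a cutoff set by 7.5 nM rapamycin treated wells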
How it was run: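 Read-out is immunofluorescent phospho-rpS6 (Ser235/236) normalised to PI-stained cell number, reported as % active cells using a 7.5 nM rapamycin threshold. Cells: WT or Tsc2-/-, p53-/- MEFs, compound-exposed 24 h at 37C; PI count also tracks viability.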
Potency means the concentration at half of the fitted maximal effect.

Row | Compound | activity change, negative = inhibition [%] | Potency
1 | CCOc1ccc(-n2c(C)nc3c(cnn3-c3ccc(C)cc3)c2=O)cc1 | -28.3 | 
2 | O=C(NCc1ccccc1Cl)C(=O)NCC(c1cccs1)S(=O)(=O)c1cccs1 (stereo not given) | -22.4 | 
3 | CCOC(=O)Cn1c(=O)c2c(nc(N3CCOCC3)n2Cc2ccccc2)n(C)c1=O |  | 4.14 µM (active)
4 | Cc1noc(/C=C/N(C)C)c1S(=O)(=O)N1CCCC(C(=O)Nc2ccc(F)cc2F)C1 (stereo not given) |  | 1.85 µM (active)
5 | CCCOCc1cc(CN2CCN(c3ccccc3OC)CC2)c(O)c2ncccc12 |  | 1.47 µM (active)
6 | O=S(=O)(c1cccc2cnccc12)N1CCCNCC1 | -22.7 | 
7 | COc1cc(C(=O)NC(c2ccccc2Cl)c2cc(Cl)c3cccnc3c2O)cc(OC)c1OC (stereo not given) | -10.6 | 
8 | CCCSc1oc(-c2ccco2)nc1S(=O)(=O)c1ccc(Br)cc1 | 4.58 | 
9 | COc1ccc(OC)c(NC(=O)c2nc(S(=O)(=O)Cc3ccc(F)cc3)ncc2Cl)c1 |  | 3.29 µM (active)
10 | Cc1nc2ccc(S(=O)(=O)CCC(=O)Nc3ccc(Cl)cc3)cc2s1 | -9.92 | 
11 | CCc1ccc(-n2c(=O)c3c4c(sc3n(CC(=O)c3ccc(F)cc3)c2=O)CCC4)cc1 |  | 18.5 µM (active)
12 | Cc1c(C(=O)OCCOc2ccccc2)[nH]c2c1C(=O)CC(c1ccccc1)C2 (stereo not given) |  | 0.0656 µM (active)
13 | Cc1ccc(S(=O)(=O)Nc2ccc3c(c2)c(C(=O)OC(C)C)c(C)n3S(=O)(=O)c2ccc(C)cc2)cc1 | 0.763 | 
14 | CC(C)(C)c1ccc(C(=O)Nc2nnc3n2CCS3)cc1 |  | 8.26 µM (active)
15 | Nc1c(C(=O)NCc2ccccc2)nnn1Cc1cccc(Br)c1 |  | 13.1 µM (active)
16 | Cc1cccn2c(Nc3ccccc3)c(-c3cccs3)nc12 | 6.87 | 
17 | COc1cc(NC(=O)Cn2nc(C(F)(F)F)c3c2CCCC3)c(OC)cc1Cl | -8.03 | 
18 | COc1ccc(C2CC(=O)c3c([nH]c(C(=O)OC4CCCCCC4)c3C)C2)cc1OC (stereo not given) | -4.62 | 
19 | CCN(CC)CCCNc1sc(S(=O)(=O)c2ccccc2)nc1S(=O)(=O)c1ccc(Cl)cc1 |  | 16.5 µM (active)
20 | CC/C(=C(\c1ccccc1)c1ccc(OCCN(C)C)cc1)c1ccccc1 | -13.2 | 

Row | Compound | activity change, negative = inhibition [%] | Potency
21 | COc1cc(CN(C(=O)COc2ccc(C)c(C)c2)c2ccccn2)cc(OC)c1OC | -74.2 | 
22 | CCOC(=O)CSc1nc2cc3c(cc2c(=O)n1CCCCCC(=O)NCc1ccc2c(c1)OCO2)OCO3 | -19.6 | 
23 | c1ccc(N2CCN(c3ncnc4[nH]ncc34)CC2)cc1 | -11.7 | 
24 | COc1cccc(C2CC(=O)Nc3cc4c(cc32)OCCO4)c1OC (stereo not given) | 10.7 | 
25 | CCC1=Nc2cc(C(=O)NC3CCCC3)ccc2Sc2ccc(Br)cc21 |  | 1.85 µM (active)
26 | Cc1ccc(S(=O)(=O)c2nnn3c2nc(NCc2cccs2)c2sccc23)cc1 | 1.95 | 
27 | CCCCNC(=O)CSc1nc2nc(C)c(Cc3ccccc3C)c(C)n2n1 | 17.8 | 
28 | CCn1c(CC2C(=O)N(C)c3ccc(Br)cc32)nc2ccccc2c1=O (stereo not given) | 13.8 | 
29 | CC(C)CCNC(=O)Nc1ccc2c(c1)N(C)C(=O)c1ccccc1S2 | -1.53 | 
30 | COc1ccc(NC(=O)CSc2nc3ccccc3nc2N2CCC(C)CC2)cc1 | 13.7 | 
31 | Cc1ccc([C@H]2Nc3ccc(S(=O)(=O)Nc4cccc(Cl)c4C)cc3[C@H]3C=CC[C@H]32)cc1 | -1.13 | 
32 | CCCCS(=O)(=O)c1oc(-c2cccs2)nc1S(=O)(=O)c1ccccc1 |  | 1.31 µM (active)
33 | COc1cccc(C(=O)Nc2ccc(-c3cc(C(F)(F)F)nn3-c3ccccc3)cc2)c1 | -20.9 | 
34 | CCCS(=O)(=O)c1c(S(=O)(=O)CCC)c2cc(C(C)(C)C)ccn2c1C(=O)c1ccc(OC)c(OC)c1 | -3.05 | 
35 | Cc1ccc(S(=O)(=O)c2nnn3c2nc(NC2CCCCC2)c2sccc23)cc1C | -2.29 | 
36 | O=C(/C=C/c1ccco1)Nc1ccc(Cl)c(-c2nc3cc(Cl)ccc3o2)c1 | -7.63 | 
37 | CCOC(=O)C(Cc1c[nH]c2ccccc12)NC(=O)COc1ccc(Cl)cc1 (stereo not given) | 0.217 | 
38 | CC(CNC(=O)c1ccc(Nc2nc3ccccc3n3nnnc23)cc1)c1ccccc1 (stereo not given) | 65.1 | 
39 | O=C(Nc1cccc(NC(=O)c2ccccc2Cl)c1)c1cccc(Br)c1 | 9.16 | 
40 | CCC(C)Sc1oc(-c2ccco2)nc1S(=O)(=O)c1ccc(C)cc1 (stereo not given) | -0.763 | 
